Assay results published in PubChem BioAssay (EPA / NIEHS).
Results filed as inconclusive are left out. The source made the active and inactive calls. How the source made its calls, unless noted: active means hit-call score of the fitted dose curve at least 0.9, where 1 is the maximum; inactive means score below 0.9.

Columns and labels:
[1] = target: Retinoic acid receptor alpha (Homo sapiens) (UniProt P10276); test: ATG_DR5_RAR_CIS: Attagene CIS-FACTORIAL HepG2 Assay for human Retinoic Acid Receptor Alpha (RARE), DR5 submotif (AID 2282934); settings: HepG2 Attagene cis-factorial RARE DR5 reporter, mRNA; actives raise or lower the signal;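 on AC50: reporter responds to endogenous RAR alpha beta and gamma in HepG2 not RARA alone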
Procedure, shortened: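 Reporter transcripts from a DR5-regulated unit, measured via RT-PCR plus capillary electrophoresis, reflect endogenous RAR activity in transiently transfected human HepG2 liver cells. Exposure lasted 24 h; gain or loss of signal scored against DMSO.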

[2] = target: Estrogen receptor (Homo sapiens) (UniProt P03372); test: ATG_ERa_TRANS: Attagene TRANS-FACTORIAL HepG2 Assay for human Estrogen Receptor alpha (ERa) (AID 2282970; active means hit-call score of the fitted dose curve at least 0.9, where 1 is the maximum); settings: HepG2 Attagene TRANS ERa GAL4 reporter, mRNA
Procedure, shortened: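 Human liver HepG2, transient transfection of multiple GAL4-UAS reporter units; TRANS format (exogenous NR-Gal4 chimera). 24 h dosing. Readout: reporter mRNA, RT-PCR, 6-FAM primer extension, HpaI digest, capillary electrophoresis. Positive direction vs DMSO.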

[3] = BSK_3C_Vis: BioMAP Diversity Plus: 3C Assay for Morphology Visualization (AID 2283025); settings: primary human endothelial cells (HUVEC);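 further: fitted both ways so gain or loss versus DMSO counts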;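 on AC50: light microscopy image of cell morphology used as background control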
Procedure, shortened: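 Human umbilical vein endothelial cell morphology was inspected by light microscopy 24 h after chemical dosing; scored bidirectionally relative to DMSO.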

[4] = read-out: Transforming growth factor beta 1 (TGFb1), TGFB1 (gene 7040); test: BSK_KF3CT_TGFb1: BioMAP Diversity Plus: KF3CT Assay for Transforming growth factor beta 1 (TGFb1) Biomarker Activity (AID 2283072); settings: primary human keratinocytes with fibroblasts; actives raise or lower the signal
Procedure, shortened: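 Human keratinocyte/foreskin fibroblast co-culture; TGF-b1 measured by ELISA 24 h after dosing, fitted bidirectionally versus DMSO. Cytotoxicity checked in parallel cultures by total protein (SRB staining, 560 nm).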

[5] = BSK_BT_PBMCCytotoxicity: PBMC Cytotoxicity Assessment in the BioMAP Diversity Plus: BT Assay (AID 2284225); settings: primary human B cells with PBMC;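 further: PBMC viability measured by Alamar Blue dye reduction fluorescence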
Procedure, shortened: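 PBMC (75,000/well) pretreated with compound 1 h, then activated with SEB and TSST-1 (20 ng/mL each final), incubated 90 h; Alamar Blue added 6 h, fluorescence read at 546/580 nm. Fitted relative to DMSO.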

[6] = read-out: Secreted IgG (sIgG), gene 3500; test: BSK_BT_sIgG: BioMAP Diversity Plus: BT Assay for Secreted IgG (sIgG) Biomarker Activity (AID 2284226); settings: primary human B cells with PBMC
Procedure, shortened: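 Human B cell plus PBMC co-culture; secreted IgG measured by ELISA 24 h after chemical dosing. Response fitted in positive direction relative to DMSO baseline.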

[7] = read-out: Interleukin 6 (IL6), IL6 (gene 3569); test: BSK_BT_xIL6: BioMAP Diversity Plus: BT Assay for Interleukin 6 (IL6) Biomarker Activity (AID 2284228); settings: primary human B cells with PBMC
Procedure, shortened: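 B cells and peripheral blood mononuclear cells (human primary co-culture) were dosed with chemical, and after 24 h IL-6 released into the medium was measured by Luminex xMAP. Responses were analysed as gain of signal over DMSO control.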

[8] = read-out: Interleukin 17A (IL17A), IL17A (gene 3605); test: BSK_BT_xIL17A: BioMAP Diversity Plus: BT Assay for Interleukin 17A (IL17A) Biomarker Activity (AID 2284229); settings: primary human B cells with PBMC
Procedure, shortened: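 Secreted IL-17A was the measured endpoint, read by Luminex xMAP multiplex in supernatants of a human B cell/PBMC co-culture harvested 24 h after chemical dosing. Signal increase relative to DMSO defined activity.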

[9] = read-out: Collagen III, COL3A1 (gene 1281); test: BSK_MyoF_CollagenIII: BioMAP Diversity Plus: MyoF Assay for Collagen III Biomarker Activity (AID 2284239); settings: primary human lung fibroblasts
Procedure, shortened: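 ELISA read-out of collagen III from human lung fibroblasts after 24 h of chemical treatment. The DMSO control served as negative control and baseline, with values fitted in the positive direction.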

[10] = read-out: Actin alpha 1 (ACTA1), ACTA1 (gene 58); test: BSK_MyoF_ACTA1: BioMAP Diversity Plus: MyoF Assay for Actin alpha 1 (ACTA1) Biomarker Activity (AID 2284244); settings: primary human lung fibroblasts
Procedure, shortened: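 Human lung fibroblast (MyoF system) cultures dosed with test chemical; alpha-SMA measured by ELISA 24 h after dosing, normalized to DMSO control. Cytotoxicity tracked in parallel cultures by SRB total-protein staining.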

[11] = read-out: Interleukin 2 (IL2), IL2 (gene 3558); test: BSK_BT_xIL2: BioMAP Diversity Plus: BT Assay for Interleukin 2 (IL2) Biomarker Activity (AID 2284245); settings: primary human B cells with PBMC
Procedure, shortened: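 Human B cell plus PBMC co-culture, 24 h after chemical dosing; secreted IL-2 quantified by Luminex xMAP multiplex, fitted for signal gain against DMSO baseline.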

[12] = read-out: Basic fibroblast growth factor (bFGF), FGF2 (gene 2247); test: BSK_MyoF_bFGF: BioMAP Diversity Plus: MyoF Assay for Basic fibroblast growth factor (bFGF) Biomarker Activity (AID 2284246); settings: primary human lung fibroblasts
Procedure, shortened: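 Human lung fibroblast cultures were dosed and measured 24 h later in 96-well format. bFGF biomarker levels quantified by ELISA, with activity fitted in the positive direction against DMSO.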

[13] = target: Estrogen receptor beta (Homo sapiens) (UniProt Q92731); test: OT_ER_ERbERb_1440: Odyssey Thera (OT) 24-hour HEK293T Protein-Complementation Assay for Estrogen Receptor-beta/-beta Homodimer (AID 2283380; active means hit-call score of the fitted dose curve at least 0.9, where 1 is the maximum;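 further: fluorescence gain from ER beta LBD homodimer complementation read by laser scanning cytometry; scored as signal increase over DMSO baseline for both agonists and antagonists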)
Procedure, shortened: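 Fluorescence increase, nuclear for agonists or whole-cell for antagonists, relative to DMSO vehicle, quantified by laser scanning cytometer after fixation and Draq5 staining. Readout from 24 h treatment of HEK293T cells carrying complementation-paired ER beta LBD (aa 310-547).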

[14] = target: Retinoic acid receptor RXR-alpha (Homo sapiens) (UniProt P19793); test: OT_NURR1_NURR1RXRa_0480: Odyssey Thera (OT) 8-hour HEK293T Protein Complementation Assay for Nurr1/retinoid X receptor (RXR) (AID 2283385; active means hit-call score of the fitted dose curve at least 0.9, where 1 is the maximum)
Procedure, shortened: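 HEK293T cells expressing Nurr1 and RXRα fused to reporter fragments (protein-fragment complementation); fluorescence measured 8 h after dosing. Gain of signal fitted relative to DMSO.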

[15] = target: Estrogen receptor beta (Homo sapiens) (UniProt Q92731); test: OT_ER_ERbERb_0480: Odyssey Thera (OT) 8-hour HEK293T Protein-Complementation Assay for Estrogen Receptor-beta/-beta Homodimer (AID 2283357; active means hit-call score of the fitted dose curve at least 0.9, where 1 is the maximum;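 further: active means signal gain over DMSO baseline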)
Procedure, shortened: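 Cells (HEK293T, stable ER-beta LBD PCA pair) are treated 8 hours, fixed and Draq5-stained; signal is fluorescence intensity increase relative to vehicle, fitted in the gain direction.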

[16] = ACEA_AR_agonist_AUC_viability: ACEA Biosciences xCELLigence Real-Time Cell Analysis on Androgen Receptor Agonism for Viability (AID 2283775; active means hit-call score of the fitted dose curve at least 0.9, where 1 is the maximum)
Procedure, shortened: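 Real-time impedance tracking of 22Rv1 growth, readings every 5 min for 5 h then hourly; area-under-curve viability endpoint at 80 hours, relative to DMSO. Compounds at eight concentrations, 1:4 steps, top 100 uM, n = 2.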

[17] = ACEA_AR_antagonist_AUC_viability: ACEA Biosciences xCELLigence Real-Time Cell Analysis on Androgen Receptor Antagonism for Viability (AID 2283776; active means hit-call score of the fitted dose curve at least 0.9, where 1 is the maximum;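 further: hits lower the growth signal relative to DMSO meaning cytotoxicity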)
Procedure, shortened: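 22Rv1 human prostate cancer cells were seeded on electrode plates, monitored overnight, then exposed to eight 1:4 dilutions from 100 uM final. Impedance-based growth kinetics at 80 h gave an AUC viability endpoint normalized to DMSO.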

[18] = target: Steroid hormone receptor ERR1 (Homo sapiens) (UniProt P11474); test: ATG_ERRa_TRANS: Attagene TRANS-FACTORIAL HepG2 Assay for human Estrogen-Related Receptor alpha (ERRa) (AID 2282971; active means hit-call score of the fitted dose curve at least 0.9, where 1 is the maximum); settings: HepG2 Attagene TRANS reporter, ERRa transactivation
Procedure, shortened: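 Reporter transcript induction was quantified by RT-PCR and capillary electrophoresis of FAM-labelled, HpaI-cut products after 24 h treatment of HepG2 cells carrying transiently transfected GAL4-UAS reporter units and an exogenous ERRa-Gal4 fusion; activity scored as increase over DMSO.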

[19] = target: Glucocorticoid receptor (Homo sapiens) (UniProt P04150); test: ATG_GR_TRANS: Attagene TRANS-FACTORIAL HepG2 Assay for human Glucocorticoid Receptor (GR) (AID 2282978; active means hit-call score of the fitted dose curve at least 0.9, where 1 is the maximum;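 further: activators score as hits since higher reporter transcript over DMSO is fitted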); settings: HepG2 Attagene TRANS GR reporter, mRNA transcription
Procedure, shortened: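 Exogenous NR-GAL4 fusion activity was assessed through induced GAL4-UAS reporter transcripts in transfected human HepG2 cells, quantified after 24 h by RT-PCR and fluorescent capillary electrophoresis with DMSO as baseline.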

[20] = system: rat Monoamine Oxidase, MAO-A, Peripheral (MAOAP), gene 29253; test: NVS_ENZ_rMAOAP: NovaScreen (NVS) Enzymatic Assay for rat Monoamine Oxidase, MAO-A, Peripheral (MAOAP) (AID 2283237; active means hit-call score of the fitted dose curve at least 0.9, where 1 is the maximum)
Procedure, shortened: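 Rat liver mitochondrial membranes served as the MAO-A source, with enzyme activity measured by radiometric scintillation counting 1.17 hours after dosing. Loss of signal was fitted against DMSO; primary screen used 25 uM in duplicate, follow-up used concentration series.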

Measured: AC50

Retinoic acid receptor RXR-alpha (Homo sapiens), sequence (P19793 whole entry, looked up, the tested form may be a part): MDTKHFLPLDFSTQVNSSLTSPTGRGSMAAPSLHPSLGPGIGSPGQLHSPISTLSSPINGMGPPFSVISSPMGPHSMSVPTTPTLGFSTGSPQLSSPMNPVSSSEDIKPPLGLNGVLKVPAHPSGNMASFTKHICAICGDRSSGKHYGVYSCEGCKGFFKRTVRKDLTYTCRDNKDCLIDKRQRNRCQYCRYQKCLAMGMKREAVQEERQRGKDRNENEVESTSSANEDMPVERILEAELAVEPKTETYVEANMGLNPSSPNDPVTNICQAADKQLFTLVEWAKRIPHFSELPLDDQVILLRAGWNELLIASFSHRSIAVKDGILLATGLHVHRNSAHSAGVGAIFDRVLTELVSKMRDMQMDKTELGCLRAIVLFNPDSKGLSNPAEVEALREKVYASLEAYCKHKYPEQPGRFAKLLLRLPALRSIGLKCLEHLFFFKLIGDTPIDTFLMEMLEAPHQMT
Glucocorticoid receptor (Homo sapiens), sequence (P04150 whole entry, looked up, the tested form may be a part): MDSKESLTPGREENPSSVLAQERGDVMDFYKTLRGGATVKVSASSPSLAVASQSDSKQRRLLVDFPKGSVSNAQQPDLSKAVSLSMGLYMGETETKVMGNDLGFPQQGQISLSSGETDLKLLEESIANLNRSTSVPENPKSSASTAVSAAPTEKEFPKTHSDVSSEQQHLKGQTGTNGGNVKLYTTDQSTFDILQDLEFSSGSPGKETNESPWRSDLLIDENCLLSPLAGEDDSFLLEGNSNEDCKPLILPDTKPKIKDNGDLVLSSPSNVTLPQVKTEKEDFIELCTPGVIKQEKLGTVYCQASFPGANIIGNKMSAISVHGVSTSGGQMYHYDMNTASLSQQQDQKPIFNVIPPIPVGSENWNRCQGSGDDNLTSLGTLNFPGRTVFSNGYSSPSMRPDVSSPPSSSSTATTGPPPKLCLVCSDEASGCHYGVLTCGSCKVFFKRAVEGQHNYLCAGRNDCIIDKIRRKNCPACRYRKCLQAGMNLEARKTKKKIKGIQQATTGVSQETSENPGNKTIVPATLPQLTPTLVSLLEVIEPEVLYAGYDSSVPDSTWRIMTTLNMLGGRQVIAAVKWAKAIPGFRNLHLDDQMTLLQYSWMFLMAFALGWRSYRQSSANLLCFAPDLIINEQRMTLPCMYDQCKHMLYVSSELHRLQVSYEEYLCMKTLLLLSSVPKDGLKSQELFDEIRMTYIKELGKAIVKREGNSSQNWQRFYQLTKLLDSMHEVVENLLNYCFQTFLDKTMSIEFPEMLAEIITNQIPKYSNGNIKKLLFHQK
Estrogen receptor (Homo sapiens), sequence (P03372 whole entry, looked up, the tested form may be a part): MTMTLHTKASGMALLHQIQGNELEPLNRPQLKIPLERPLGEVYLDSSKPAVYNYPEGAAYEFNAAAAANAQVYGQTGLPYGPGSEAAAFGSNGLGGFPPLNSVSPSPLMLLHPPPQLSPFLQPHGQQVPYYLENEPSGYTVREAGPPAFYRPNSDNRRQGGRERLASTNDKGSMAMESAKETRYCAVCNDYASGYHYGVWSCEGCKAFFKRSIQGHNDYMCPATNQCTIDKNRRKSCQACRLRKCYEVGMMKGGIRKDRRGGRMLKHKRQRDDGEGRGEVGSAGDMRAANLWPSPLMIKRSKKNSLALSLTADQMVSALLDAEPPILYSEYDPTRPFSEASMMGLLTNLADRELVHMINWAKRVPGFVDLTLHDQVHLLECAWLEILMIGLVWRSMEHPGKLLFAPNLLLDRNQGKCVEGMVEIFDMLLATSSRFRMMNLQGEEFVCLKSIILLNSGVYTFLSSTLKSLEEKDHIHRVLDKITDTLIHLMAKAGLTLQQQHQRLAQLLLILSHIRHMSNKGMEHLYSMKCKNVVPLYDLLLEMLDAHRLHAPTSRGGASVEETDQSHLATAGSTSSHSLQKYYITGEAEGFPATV
Estrogen receptor beta (Homo sapiens), sequence (Q92731 whole entry, looked up, the tested form may be a part): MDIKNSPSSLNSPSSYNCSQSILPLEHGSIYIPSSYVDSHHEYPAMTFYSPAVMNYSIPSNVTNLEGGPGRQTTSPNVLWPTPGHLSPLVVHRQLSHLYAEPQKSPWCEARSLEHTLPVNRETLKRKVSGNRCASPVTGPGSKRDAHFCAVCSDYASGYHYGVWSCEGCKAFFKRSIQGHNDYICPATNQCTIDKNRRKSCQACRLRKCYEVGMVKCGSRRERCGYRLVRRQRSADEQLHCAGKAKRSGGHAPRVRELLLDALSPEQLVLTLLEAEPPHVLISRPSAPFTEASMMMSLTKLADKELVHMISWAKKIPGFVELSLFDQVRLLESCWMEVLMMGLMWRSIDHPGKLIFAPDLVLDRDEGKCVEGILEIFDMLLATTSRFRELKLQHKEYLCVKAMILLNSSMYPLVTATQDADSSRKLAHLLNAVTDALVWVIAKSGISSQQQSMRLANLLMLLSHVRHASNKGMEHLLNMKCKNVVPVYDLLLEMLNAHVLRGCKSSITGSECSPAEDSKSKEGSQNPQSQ
Retinoic acid receptor alpha (Homo sapiens), sequence (P10276 whole entry, looked up): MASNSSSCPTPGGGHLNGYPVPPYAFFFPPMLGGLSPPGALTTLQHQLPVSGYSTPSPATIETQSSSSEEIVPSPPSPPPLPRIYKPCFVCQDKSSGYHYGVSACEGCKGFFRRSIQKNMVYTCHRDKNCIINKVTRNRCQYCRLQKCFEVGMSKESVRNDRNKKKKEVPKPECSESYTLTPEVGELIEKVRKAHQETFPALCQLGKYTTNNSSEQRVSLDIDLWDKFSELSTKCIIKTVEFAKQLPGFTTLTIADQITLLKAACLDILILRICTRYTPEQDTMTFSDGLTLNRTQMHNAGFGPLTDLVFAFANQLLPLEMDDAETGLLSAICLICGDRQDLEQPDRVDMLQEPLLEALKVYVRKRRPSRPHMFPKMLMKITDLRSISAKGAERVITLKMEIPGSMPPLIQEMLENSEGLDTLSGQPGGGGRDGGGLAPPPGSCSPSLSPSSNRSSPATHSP
Steroid hormone receptor ERR1 (Homo sapiens), sequence (P11474 whole entry, looked up, the tested form may be a part): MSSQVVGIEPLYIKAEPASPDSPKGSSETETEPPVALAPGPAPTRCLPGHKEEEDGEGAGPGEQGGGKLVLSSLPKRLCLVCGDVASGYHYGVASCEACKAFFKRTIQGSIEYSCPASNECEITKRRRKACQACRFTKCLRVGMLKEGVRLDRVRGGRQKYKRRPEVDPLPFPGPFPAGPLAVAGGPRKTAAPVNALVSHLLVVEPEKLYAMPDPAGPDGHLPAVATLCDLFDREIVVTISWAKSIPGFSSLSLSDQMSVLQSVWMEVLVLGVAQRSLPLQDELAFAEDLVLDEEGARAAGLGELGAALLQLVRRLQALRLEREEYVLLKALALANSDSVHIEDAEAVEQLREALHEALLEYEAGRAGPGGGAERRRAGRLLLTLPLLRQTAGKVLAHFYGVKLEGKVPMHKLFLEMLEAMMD

C[N+](C)=CCl
inactive: [1] | [2]

CCCCCCCCCCCC#N
active: [3] 40.2 µM | [9] 29.6 µM | [10] 26.5 µM | [12] 32.9 µM
inactive: [4] | [5] | [6] | [7] | [8] | [11]

CCOP(=O)(OCC)Oc1ccc([N+](=O)[O-])cc1
inactive: [1] | [13] | [14]

C=CC(=O)OCCO
inactive: [15] | [13] | [16] | [17]

Clc1ccc(-c2ccccc2)cc1
active: [2] 36.8 µM
not listed: [1] | [13] | [14] | [15] | [16] | [17] | [20]
inactive: all other assays above

Cl/C=C\CCl
inactive: [1] | [18]

N#CCNCC#N
inactive: [2]

O=[N+]([O-])c1ccc(Cl)cc1
inactive: [3] | [4] | [15] | [13] | [16]

Cc1cc(C)c(C2=C(OC(=O)CC(C)(C)C)C3(CCCC3)OC2=O)c(C)c1
inactive: [2] | [15] | [13] | [14] | [16] | [17]

C=CCN(CC=C)C(=O)C(Cl)Cl
not listed: [1] | [2] | [14] | [17] | [18] | [20]
inactive: all other assays above

CN(N=O)c1ccccc1
inactive: [2] | [18]

O=[N+]([O-])C=Cc1ccccc1
inactive: [18]
active: [3] 8.8 µM | [4] 3.05 µM | [5] 7.36 µM | [6] 5.7 µM | [7] 5.28 µM | [8] 5.44 µM | [9] 13.8 µM | [10] 12.3 µM | [11] 6.08 µM | [12] 11.9 µM

CC1OC(C)OC(C)O1 (stereo unspecified)
inactive: [18]

SCc1ccco1
active: [2] 54.1 µM

O=C(O)C(Br)Br
inactive: [19]

O=S(=O)(O)OOS(=O)(=O)O
inactive: [15] | [13] | [14] | [16] | [17]

O=[N+]([O-])O.O=[N+]([O-])O.[Cd]
active: [1] 2.08 µM

CC(C)(Cl)Cl
inactive: [1] | [14] | [16]
active: [17] 0.413 µM

c1ccc(Nc2ccc3ccccc3c2)cc1
inactive: [1] | [18] | [5]
active: [2] 4.65 µM | [3] 8.8 µM | [4] 26.6 µM | [6] 31.5 µM | [7] 29.9 µM | [8] 20 µM | [9] 20 µM | [10] 29 µM | [11] 20 µM | [12] 31 µM

N#CSCSc1nc2ccccc2s1
active: [20] 25 µM

Oc1cc2ccccc2c2ccccc12
active: [20] 3 µM

O=Cc1ccccc1C=O
inactive: [20]

Oc1ccc2ccccc2c1
active: [20] 12.9 µM

c1ccc2[nH]c(-c3cscn3)nc2c1
inactive: [20]

Oc1ccc2c(c1)-c1ccccc1C2
active: [20] 4.45 µM

Fc1ccccc1[C@@H](F)COC1CCC(Nc2ncnc3[nH]ncc23)CC1 (stereo partly specified)
inactive: [20]

CN(C)c1ccc(N=NS(=O)(=O)O)cc1
active: [20] 21.1 µM

Cc1cc(CCN2CCN(c3nsc4ccccc34)CC2)cc2c1NC(=O)CC2(C)C
inactive: [20]

Nc1cccc2c(N)cccc12
active: [20] 25 µM

O=C(c1ccc(O)cc1O)c1ccc(O)cc1O
active: [20] 0.935 µM

CCCOc1sc(C(=O)N2CCC(c3cc(CN)ccc3F)CC2)c(C)c1Br
active: [20] 2.6 µM
